Structures are written as SMILES. Counter-ions that a name gives are not always drawn. ± gives the standard deviation.

The test system of the assay is THP-1 macrophages infected with Mycobacterium tuberculosis H37Rv. The experiment in a line: intracellular M.tb growth inhibition relative to DMSO (0) and 4 uM bedaquiline (100); higher = stronger inhibition of intracellular bacterial growth. As to conditions: 10 µM; 4 days. The method, then: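 OICR kinase inhibitor library screened in duplicate at 10 uM against THP-1 macrophages (PMA-differentiated) infected with M. tuberculosis H37Rv-pTEC27 (tdTomato RFP), 4 days at 37 C. Rows with complete host cell loss (placeholder inhibition 0, cell loss 100) were removed.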
On to `O=C1NC(=O)[C@@H](c2cn3c4c(cccc24)CCC3)[C@@H]1c1c[nH]c2ccccc12`, for which the “intracellular M.tb growth inhibition” value is -118 ± 200%.

On to `CC(C)(C)c1nc2c3cc[nH]c(=O)c3c3cc(F)ccc3c2[nH]1` [Merck-5], for which the “intracellular M.tb growth inhibition” value was -268 ± 290%.

Regarding `COc1cc2c(Oc3ccc4[nH]c(C)cc4c3F)ncnc2cc1OCCCN1CCCC1` [Cediranib], the “intracellular M.tb growth inhibition” value is 6.57 ± 9.3%.

As to `N#CC(=C(/N)Sc1ccccc1N)/C(C#N)=C(/N)Sc1ccccc1N`, the “intracellular M.tb growth inhibition” value was determined as 13.3 ± 58%.

In the case of `Cn1cc(-c2ccc3nnc(Sc4ccc5ncccc5c4)n3n2)cn1`, the “intracellular M.tb growth inhibition” value was -164 ± 130%.

`Cc1csc(-c2nnc(Nc3ccc(Oc4ncccc4-c4ccnc(N)n4)cc3)c3ccccc23)c1`: the “intracellular M.tb growth inhibition” value is 126 ± 190%.

As to `CN1CCC(CNc2ccc3ncc(-c4cccc(OC(F)(F)F)c4)n3n2)CC1`, the “intracellular M.tb growth inhibition” value is 89.1 ± 24%.

Regarding `O=S(=O)(c1cccc2cnccc12)N1CCCNCC1` [Fasudil HCl], the “intracellular M.tb growth inhibition” value is 6.96 ± 7.6%.

With `Nc1nc(OCC2CCCCC2)c2[nH]cnc2n1`, the “intracellular M.tb growth inhibition” value is -15.1 ± 19%.

`CC(=O)c1c(C)c2cnc(Nc3ccc(N4CCNCC4)cn3)nc2n(C2CCCC2)c1=O`: the “intracellular M.tb growth inhibition” value was -126 ± 210%.

On to `Cc1nc(Nc2ncc(C(=O)Nc3c(C)cccc3Cl)s2)cc(N2CCN(CCO)CC2)n1` [Dasatinib], for which the “intracellular M.tb growth inhibition” value came out at 47.9 ± 35%.

With `CC(C)(C)c1cc(NC(=O)Nc2ccc(-c3cn4c(n3)sc3cc(OCCN5CCOCC5)ccc34)cc2)no1`, the “intracellular M.tb growth inhibition” value is 85.7 ± 43%.

Regarding `Oc1cccc(-c2nc(N3CCOCC3)c3oc4ncccc4c3n2)c1`, the “intracellular M.tb growth inhibition” value is -62.7 ± 17%.

As for `COc1ccc2c3n(c(=NC(=O)c4cccnc4)nc2c1OC)CCN3`, the “intracellular M.tb growth inhibition” value was -0.0325 ± 8.7%.

For the compound `COc1cc(CCc2cc(NC(=O)c3ccc(N4CC(C)NC(C)C4)cc3)n[nH]2)cc(OC)c1` (stereo not given), the “intracellular M.tb growth inhibition” value is -216 ± 180%.

With `COc1cc2nccc(Oc3ccc(NC(=O)NC4CC4)c(Cl)c3)c2cc1C(N)=O`, the “intracellular M.tb growth inhibition” value is -42.3 ± 140%.

As for `Cc1ccc(-n2nc(C(C)(C)C)cc2NC(=O)Nc2ccc(OCCN3CCOCC3)c3ccccc23)cc1`, the “intracellular M.tb growth inhibition” value was -1.53 ± 2.2%.

`Oc1c2ccccc2c2c3c(cccc13)N=N2`: the “intracellular M.tb growth inhibition” value was found to be 12.9 ± 20%.

Regarding `Cc1ccc(NC(=O)c2ccc(CN3CCN(C)CC3)cc2)cc1Nc1nccc(-c2cccnc2)n1` [Imatinib Mesylate], the “intracellular M.tb growth inhibition” value was found to be 54.9 ± 5%.

Turning to `O=C(O)c1cc(N(Cc2ccccc2O)Cc2cc(O)ccc2O)ccc1O` [Lavendustin A], the “intracellular M.tb growth inhibition” value came out at 10.4 ± 41%.

As for `CN(C)c1ccc(/C=C2/C(=O)Nc3ccccc32)cc1`, the “intracellular M.tb growth inhibition” value came out at 5.91 ± 3.3%.

`Nc1cccc(-c2cc3c(Oc4cccc(O)c4)ncnc3[nH]2)c1`: the “intracellular M.tb growth inhibition” value is -14.2 ± 26%.

In the case of `CS(=O)(=O)CCNCc1nc(-c2ccc3ncnc(Nc4ccc(OCc5cccc(F)c5)c(Cl)c4)c3c2)cs1`, the “intracellular M.tb growth inhibition” value came to 37.8 ± 12%.

On to `COc1cccc2cc(-c3nc([C@H]4CC[C@H](C(=O)O)CC4)n4ncnc(N)c34)[nH]c12` [OSI-027 hydrochloride], for which the “intracellular M.tb growth inhibition” value is -318 ± 370%.

With `O=C(NOCC1CC1)c1cc(Br)c(F)c(F)c1Nc1ccc(I)cc1Cl`, the “intracellular M.tb growth inhibition” value was found to be 59.8 ± 16%.

Regarding `CCc1cc(Nc2nccc(-c3c(-c4ccc(OC)c(C(=O)Nc5c(F)cccc5F)c4)nc4ccccn34)n2)c(OC)cc1N1CCC(N2CCN(S(C)(=O)=O)CC2)CC1`, the “intracellular M.tb growth inhibition” value was -49.9 ± 68%.

`O=C(Nc1ccc(-c2cn[nH]c2)cc1)C1COc2ccccc2O1` (stereo not given) [Rho Kinase Inhibitor V]: the “intracellular M.tb growth inhibition” value stood at 27.7 ± 10%.

Turning to `CN(C)c1cc2c(Nc3ccc4c(cnn4Cc4ccccc4)c3)ncnc2cn1`, the “intracellular M.tb growth inhibition” value stood at 43.5 ± 9.2%.

Turning to `COc1cc(/C=C(\C#N)C(N)=O)cc(CSc2nc3ccccc3s2)c1O`, the “intracellular M.tb growth inhibition” value stood at 21 ± 6.4%.

Turning to `COc1cc2ncnc(Nc3ccc(O)c(Br)c3)c2cc1OC`, the “intracellular M.tb growth inhibition” value stood at 13.5 ± 42%.

For the compound `NC(=O)Nc1cc(-c2cccc(F)c2)sc1C(=O)N[C@H]1CCCNC1`, the “intracellular M.tb growth inhibition” value was -218 ± 310%.

Regarding `Cc1cc(Nc2cc(N3CCN(C)CC3)nc(Sc3ccc(NC(=O)C4CC4)cc3)n2)n[nH]1`, the “intracellular M.tb growth inhibition” value is -6.87 ± 4.6%.

For the compound `CC(C)N(CCC(=O)c1ccc2ccccc2c1)Cc1ccccc1`, the “intracellular M.tb growth inhibition” value came out at 22.8 ± 6.8%.

On to `COc1ccc(Cl)cc1NC(=O)Nc1cc(C)nc2ccccc12`, for which the “intracellular M.tb growth inhibition” value is 59.1 ± 9.6%.

As for `Cn1cnc2c(NCc3ccccc3)nc(NCCO)nc21` [Olomoucine], the “intracellular M.tb growth inhibition” value is -10.5 ± 23%.

In the case of `COc1cc(OC2CCN(C)CC2)ccc1Nc1ncc2c(n1)n(C1CCCC1)c(=O)n2C`, the “intracellular M.tb growth inhibition” value is -17.7 ± 25%.

As for `Cc1cc(Nc2nc(N[C@@H](C)c3ccc(F)cc3)c(C#N)cc2F)n[nH]1`, the “intracellular M.tb growth inhibition” value is -124 ± 150%.

As to `Cn1c(=O)c(Oc2ccc(F)cc2F)cc2cnc(NC3CCOCC3)nc21`, the “intracellular M.tb growth inhibition” value was -140 ± 130%.

As to `Cc1ccc(NC(=O)c2ccc(CN3CCN(C)CC3)cc2)cc1Nc1nc(-c2cccnc2)cs1` [Masitinib mesylate], the “intracellular M.tb growth inhibition” value was 95.5 ± 1.8%.

Turning to `COc1ccc(-c2ccc3c(N4CCOC[C@@H]4C)nc(N4CCOC[C@@H]4C)nc3n2)cc1CO`, the “intracellular M.tb growth inhibition” value is -202 ± 240%.

Source of the values: the supplement of paper PMC7530171.
